Source: PubChem BioAssay (NCATS)
Results filed as inconclusive are left out. Activity calls are given as the source filed them. The call rests on the fitted dose curve; in most records, active means well fitted cell-killing curve with a large enough effect; inconclusive means small, poorly fitted or top-dose-only effect, or effect the other way; inactive means flat fitted curve, though single readings scatter.

Tests used:
Assay in all cases: Primary qHTS to identify gynecologic anti-cancer compounds using libraries of approved drugs and bioactive compounds (AID 1345084); further: nearly all actives have a fitted effect of over 55% in size
C33A = conditions: Gynecologic cancer cell panel viability, ATPlite luminescence, 48 h; series mostly up to 57.5 µM
In short: (§1)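 Cells, 1,000 per well, plated 16 h, then exposed 48 h at 37 C to compounds. Viability by ATPlite luminescence after 15 min at room temperature.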

CAOV3 = conditions: Gynecologic cancer cell panel viability, ATPlite luminescence, 48 h; series mostly up to 57.5 µM
In short: as §1

CASKI = conditions: Gynecologic cancer cell panel viability, ATPlite luminescence, 48 h; series mostly up to 57.5 µM
In short: as §1

Es-2 = conditions: Gynecologic cancer cell panel viability, ATPlite luminescence, 48 h; series mostly up to 57.5 µM
In short: as §1

HeLa = conditions: Gynecologic cancer cell panel viability, ATPlite luminescence, 48 h; series mostly up to 57.5 µM
In short: as §1

Hek293T = conditions: Gynecologic cancer cell panel viability, ATPlite luminescence, 48 h, control line for the selectivity index; series mostly up to 57.5 µM
In short: as §1

JEG-3 = conditions: Gynecologic cancer cell panel viability, ATPlite luminescence, 48 h; series mostly up to 57.5 µM
In short: as §1

OV90 = conditions: Gynecologic cancer cell panel viability, ATPlite luminescence, 48 h; series mostly up to 57.5 µM
In short: as §1

PA-1 = conditions: Gynecologic cancer cell panel viability, ATPlite luminescence, 48 h; series mostly up to 57.5 µM
In short: as §1

SKOV3 = conditions: Gynecologic cancer cell panel viability, ATPlite luminescence, 48 h; series mostly up to 57.5 µM
In short: as §1

Tov-21-G = conditions: Gynecologic cancer cell panel viability, ATPlite luminescence, 48 h; series mostly up to 57.5 µM
In short: as §1

Tov112D = conditions: Gynecologic cancer cell panel viability, ATPlite luminescence, 48 h; series mostly up to 57.5 µM
In short: as §1
On the % scale 0 is the no-effect control and ±100 the full control effect.

O=[N+]([O-])c1cn2c(n1)OCC(OCc1ccc(OC(F)(F)F)cc1)C2 (stereo unspecified)
inactive: Potency (C33A) | Potency (CAOV3) | Potency (CASKI) | Potency (Es-2) | Potency (HeLa) | Potency (Hek293T) | Potency (JEG-3) | Potency (OV90) | Potency (PA-1) | Potency (SKOV3) | Potency (Tov-21-G) | Potency (Tov112D)

C=C1C(O)C[C@@H]2C(C(=O)O)=CO[C@@H](O[C@@H]3O[C@H](CO)[C@@H](O)[C@H](O)[C@H]3OC(=O)c3ccc(O)cc3)[C@H]12 (stereo partly specified)
inactive: Potency (C33A) | Potency (CAOV3) | Potency (CASKI) | Potency (Es-2) | Potency (HeLa) | Potency (Hek293T) | Potency (JEG-3) | Potency (OV90) | Potency (PA-1) | Potency (SKOV3) | Potency (Tov-21-G) | Potency (Tov112D)

Cc1[nH]c2ccccc2c1CCNC(=O)c1ccccc1F
inactive: Potency (C33A) | Potency (CAOV3) | Potency (CASKI) | Potency (Es-2) | Potency (HeLa) | Potency (Hek293T) | Potency (JEG-3) | Potency (OV90) | Potency (PA-1) | Potency (SKOV3) | Potency (Tov-21-G) | Potency (Tov112D)

C=C1C[C@]23C[C@H]1CC[C@H]2C1=C[C@H]2OC(=O)[C@@](C)([C@H]1[C@@H]3C(=O)O)[C@H]2O
inactive: Potency (C33A) | Potency (CAOV3) | Potency (CASKI) | Potency (Es-2) | Potency (HeLa) | Potency (Hek293T) | Potency (JEG-3) | Potency (OV90) | Potency (PA-1) | Potency (SKOV3) | Potency (Tov-21-G) | Potency (Tov112D)

CC(=O)O[C@H]1[C@@H](O)[C@H](O[C@H]2[C@@H]3C=CO[C@@H](O[C@H]4O[C@@H](CO)[C@H](O)[C@@H](O)[C@@H]4O)[C@@H]3[C@@]3(CO)O[C@@H]23)O[C@@H](C)[C@@H]1OC(=O)/C=C/c1ccccc1
inactive: Potency (C33A) | Potency (CAOV3) | Potency (CASKI) | Potency (Es-2) | Potency (HeLa) | Potency (Hek293T) | Potency (JEG-3) | Potency (OV90) | Potency (PA-1) | Potency (SKOV3) | Potency (Tov-21-G) | Potency (Tov112D)

C[C@@H]1O[C@@H](O[C@@H]2[C@@H](O[C@@H]3O[C@@H](C)[C@H](O[C@@H]4OC[C@H](O)[C@H](O[C@@H]5OC[C@@H](O)[C@H](O)[C@H]5O)[C@H]4O)[C@@H](O[C@@H]4OC[C@](O)(CO)[C@H]4O)[C@H]3O)[C@H](OC(=O)[C@]34CCC(C)(C)C[C@H]3C3=CCC5[C@@]6(C)C[C@H](O)[C@H](O[C@@H]7O[C@H](CO[C@@H]8OC[C@H](O)[C@H](O)[C@H]8O)[C@@H](O)[C@H](O)[C@H]7O)C(C)(C)C6CC[C@@]5(C)[C@]3(C)C[C@H]4O)OC[C@H]2O)[C@H](O)[C@H](O)[C@H]1O (stereo partly specified)
inactive: activity change, negative = cytotoxicity (C33A) -0.354% [at 6.55 µM] | activity change, negative = cytotoxicity (CAOV3) 6.96% [at 6.55 µM] | activity change, negative = cytotoxicity (CASKI) -5.17% [at 6.55 µM] | activity change, negative = cytotoxicity (Es-2) 0.628% [at 6.55 µM] | activity change, negative = cytotoxicity (HeLa) 4.56% [at 6.55 µM] | activity change, negative = cytotoxicity (Hek293T) -4.92% [at 6.55 µM] | activity change, negative = cytotoxicity (JEG-3) -6.81% [at 6.55 µM] | activity change, negative = cytotoxicity (OV90) 10.7% [at 6.55 µM] | activity change, negative = cytotoxicity (PA-1) 18.2% [at 6.55 µM] | activity change, negative = cytotoxicity (SKOV3) 4.47% [at 6.55 µM] | activity change, negative = cytotoxicity (Tov-21-G) -2.27% [at 6.55 µM] | activity change, negative = cytotoxicity (Tov112D) 7.07% [at 6.55 µM]

CC(C)C(CO)Nc1nc(Nc2ccc(C(=O)O)c(Cl)c2)c2ncn(C(C)C)c2n1 (stereo unspecified)
inactive: Potency (C33A) | Potency (CAOV3) | Potency (CASKI) | Potency (Es-2) | Potency (HeLa) | Potency (Hek293T) | Potency (JEG-3) | Potency (OV90) | Potency (PA-1) | Potency (SKOV3) | Potency (Tov-21-G) | Potency (Tov112D)

CC(=O)/C=C/[C@H]1[C@](C)(O)[C@@H](O)[C@H](OC(C)=O)C2C(C)(C)CCC[C@@]21C (stereo partly specified)
inactive: Potency (C33A) | Potency (CAOV3) | Potency (CASKI) | Potency (Es-2) | Potency (HeLa) | Potency (Hek293T) | Potency (JEG-3) | Potency (OV90) | Potency (PA-1) | Potency (SKOV3) | Potency (Tov-21-G) | Potency (Tov112D)

O=C(CCc1ccccc1)N1CCC(O)(Cn2cnc3cc(Cl)ccc3c2=O)CC1
inactive: Potency (C33A) | Potency (CAOV3) | Potency (CASKI) | Potency (Es-2) | Potency (HeLa) | Potency (Hek293T) | Potency (JEG-3) | Potency (OV90) | Potency (PA-1) | Potency (SKOV3) | Potency (Tov-21-G) | Potency (Tov112D)

COc1ccc(-c2ccc(-c3cn(C(=O)N4CCCCC4c4ccccc4)nn3)cc2)cc1 (stereo unspecified)
inactive: Potency (C33A) | Potency (CAOV3) | Potency (CASKI) | Potency (Es-2) | Potency (HeLa) | Potency (Hek293T) | Potency (JEG-3) | Potency (OV90) | Potency (PA-1) | Potency (SKOV3) | Potency (Tov-21-G) | Potency (Tov112D)

CC1(C)C[C@H](O)C[C@@]2(C)OC(=O)C=C12
inactive: Potency (C33A) | Potency (CAOV3) | Potency (CASKI) | Potency (Es-2) | Potency (HeLa) | Potency (Hek293T) | Potency (JEG-3) | Potency (OV90) | Potency (PA-1) | Potency (SKOV3) | Potency (Tov-21-G) | Potency (Tov112D)

C=C1C(=O)OC2CC(C)=C(C(C)CCCO)C(O)C12 (stereo unspecified)
inactive: Potency (C33A) | Potency (CAOV3) | Potency (CASKI) | Potency (Es-2) | Potency (HeLa) | Potency (Hek293T) | Potency (JEG-3) | Potency (OV90) | Potency (PA-1) | Potency (SKOV3) | Potency (Tov-21-G) | Potency (Tov112D)

CC(=O)C12OC(C)(C)OC1CC1C3CCC4=CC(=O)C=CC4(C)C3(F)C(O)CC12C (stereo unspecified)
inactive: Potency (C33A) | Potency (CAOV3) | Potency (CASKI) | Potency (Es-2) | Potency (HeLa) | Potency (Hek293T) | Potency (JEG-3) | Potency (OV90) | Potency (PA-1) | Potency (SKOV3) | Potency (Tov-21-G) | Potency (Tov112D)
